# Laboratory results taken from PubChem BioAssay.
# Calls of active or inactive are those of the source.
# Key:
# [1] = small molecules captured by biotinylated probe aFSTL3 – biochemical, small-molecule microarray, fluorescence 635/667, stem cell growth factor project, primary screen (AID 1064); conditions: higher = more signal;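 note: measures binding of the biotinylated anti-FSTL3 antibody to printed compounds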
# [2] = binders from COS7 lysate, DM2A8 probe, primary screen, torsin A project, cell lysate, small-molecule microarray, fluorescence 635/667 (AID 1065); conditions: higher = more signal, COS7 lysate expressing mutant human TOR1A
# [3] = small molecules captured by biotinylated probe aFGF2 – biochemical, small-molecule microarray, fluorescence 635/667, stem cell growth factor project, primary screen (AID 1067); conditions: higher = more signal;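 note: measures binding of biotinylated aFGF2 protein to printed compounds on slides; z-score merges feature fluorescence and signal-to-noise across triplicate slides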
# [4] = small molecules captured by biotinylated probe aFGF10 – biochemical, small-molecule microarray, fluorescence 635/667, stem cell growth factor project, primary screen (AID 1071); conditions: higher = more signal;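 note: score merges 667 nm spot intensity and signal to noise from triplicate slides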
# [5] = biological target: Neurogenic locus notch homolog protein 2 (Homo sapiens) (UniProt Q04721); test: small molecules binding Notch2 protein – biochemical, small-molecule microarray, 635 nm fluorescence, stem cell growth factors, primary screen (AID 1073); conditions: higher = more signal
# Sequence of Neurogenic locus notch homolog protein 2 (Homo sapiens) (Q04721 whole entry, looked up, canonical isoform): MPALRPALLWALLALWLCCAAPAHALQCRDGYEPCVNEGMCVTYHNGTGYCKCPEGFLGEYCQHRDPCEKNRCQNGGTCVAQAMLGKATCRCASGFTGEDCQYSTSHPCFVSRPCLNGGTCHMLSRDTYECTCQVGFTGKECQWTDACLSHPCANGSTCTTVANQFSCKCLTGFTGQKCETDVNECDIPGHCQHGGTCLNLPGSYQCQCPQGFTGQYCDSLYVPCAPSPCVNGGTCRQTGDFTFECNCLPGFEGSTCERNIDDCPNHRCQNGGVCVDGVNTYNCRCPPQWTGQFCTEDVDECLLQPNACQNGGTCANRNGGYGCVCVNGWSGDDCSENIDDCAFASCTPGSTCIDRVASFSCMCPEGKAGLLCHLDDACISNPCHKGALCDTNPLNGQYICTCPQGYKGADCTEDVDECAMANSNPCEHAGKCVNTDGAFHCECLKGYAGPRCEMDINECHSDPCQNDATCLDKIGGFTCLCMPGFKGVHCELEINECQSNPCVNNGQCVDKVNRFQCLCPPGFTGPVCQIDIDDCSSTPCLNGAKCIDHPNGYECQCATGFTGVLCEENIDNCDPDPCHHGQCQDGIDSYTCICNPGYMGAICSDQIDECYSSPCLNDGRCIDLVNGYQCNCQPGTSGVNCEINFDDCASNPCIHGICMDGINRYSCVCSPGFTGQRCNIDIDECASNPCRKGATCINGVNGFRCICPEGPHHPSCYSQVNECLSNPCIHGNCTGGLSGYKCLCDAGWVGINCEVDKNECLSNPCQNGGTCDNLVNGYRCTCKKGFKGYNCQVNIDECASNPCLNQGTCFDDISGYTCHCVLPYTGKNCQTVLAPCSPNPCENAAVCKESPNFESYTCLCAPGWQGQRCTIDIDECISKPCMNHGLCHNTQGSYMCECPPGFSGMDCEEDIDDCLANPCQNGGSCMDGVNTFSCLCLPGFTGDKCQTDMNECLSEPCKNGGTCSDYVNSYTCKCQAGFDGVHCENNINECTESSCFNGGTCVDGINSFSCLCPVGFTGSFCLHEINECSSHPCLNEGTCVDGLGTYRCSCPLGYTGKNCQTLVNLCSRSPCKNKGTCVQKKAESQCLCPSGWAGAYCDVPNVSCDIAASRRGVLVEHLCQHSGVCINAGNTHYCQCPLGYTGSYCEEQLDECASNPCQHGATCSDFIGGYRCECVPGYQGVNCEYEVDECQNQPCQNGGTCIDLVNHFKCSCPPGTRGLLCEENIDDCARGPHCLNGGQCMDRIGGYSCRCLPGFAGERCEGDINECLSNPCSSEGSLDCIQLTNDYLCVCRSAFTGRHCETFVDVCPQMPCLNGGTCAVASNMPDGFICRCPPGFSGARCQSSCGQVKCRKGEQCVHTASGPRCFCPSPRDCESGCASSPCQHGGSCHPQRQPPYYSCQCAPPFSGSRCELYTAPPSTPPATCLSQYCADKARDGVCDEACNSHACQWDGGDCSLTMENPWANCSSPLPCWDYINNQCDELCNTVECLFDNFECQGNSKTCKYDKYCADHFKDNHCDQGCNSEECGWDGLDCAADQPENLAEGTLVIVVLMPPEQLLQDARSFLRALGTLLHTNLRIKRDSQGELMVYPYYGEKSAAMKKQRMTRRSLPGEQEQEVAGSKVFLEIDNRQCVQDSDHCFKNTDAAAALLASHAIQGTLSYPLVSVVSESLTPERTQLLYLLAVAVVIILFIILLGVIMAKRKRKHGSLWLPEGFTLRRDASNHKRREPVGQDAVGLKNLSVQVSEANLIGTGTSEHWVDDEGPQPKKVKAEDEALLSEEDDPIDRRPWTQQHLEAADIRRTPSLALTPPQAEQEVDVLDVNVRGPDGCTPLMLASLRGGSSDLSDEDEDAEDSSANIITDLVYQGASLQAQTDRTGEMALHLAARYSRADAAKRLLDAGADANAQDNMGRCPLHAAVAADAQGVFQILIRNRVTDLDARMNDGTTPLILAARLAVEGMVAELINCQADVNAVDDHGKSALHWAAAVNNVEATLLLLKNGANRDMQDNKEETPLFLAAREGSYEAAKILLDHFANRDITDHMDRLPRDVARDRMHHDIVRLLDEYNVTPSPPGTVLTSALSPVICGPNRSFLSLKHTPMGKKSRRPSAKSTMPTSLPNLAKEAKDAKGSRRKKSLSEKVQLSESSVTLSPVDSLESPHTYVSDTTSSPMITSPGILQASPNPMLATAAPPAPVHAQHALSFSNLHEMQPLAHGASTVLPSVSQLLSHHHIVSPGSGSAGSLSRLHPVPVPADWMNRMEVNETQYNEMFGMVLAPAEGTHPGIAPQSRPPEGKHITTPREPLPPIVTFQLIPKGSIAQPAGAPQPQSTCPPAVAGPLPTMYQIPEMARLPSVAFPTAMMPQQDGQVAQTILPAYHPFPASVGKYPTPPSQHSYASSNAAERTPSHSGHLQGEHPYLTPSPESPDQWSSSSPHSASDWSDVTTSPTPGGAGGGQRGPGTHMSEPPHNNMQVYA
# [6] = biological target: Pro-neuregulin-1, membrane-bound isoform (Homo sapiens) (UniProt Q02297); test: small molecules binding neuregulin-1 protein – biochemical, small-molecule microarray, fluorescence 635/667, psychiatric disease protein project, primary screen (AID 1075); conditions: NRG1 binding, 635 nm fluorescence, higher = more signal;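 note: score combines 667 nm spot fluorescence with signal to noise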
# [7] = tested on: Neuregulin-1 EGF-like domain; test: small molecules binding NRG1 EGF domain – biochemical, small-molecule microarray, 635 nm fluorescence, primary screen (AID 1081); conditions: higher = more signal;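 note: binding of the protein to compounds printed on small-molecule microarray slides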
# [8] = FRG1 expression reporter modulators in myotubes – cell-based, C2C12 myotubes, firefly/Renilla luciferase, luminescence, FRG1 inhibition for FSHD, primary screen (AID 1084); conditions: FRG1 promoter luciferase, higher = more signal, called active from +8 up or from −8 down
# [9] = small molecules captured by biotinylated probe aFST – biochemical, small-molecule microarray, fluorescence 635/667, stem cell growth factor project, primary screen (AID 1086); conditions: higher = more signal;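 note: score merges 667 nm fluorescence with signal-to-noise of each printed compound spot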
# [10] = binders of probe aHhip on microarray, primary screen, stem cell growth factor project, biochemical, small-molecule microarray, fluorescence 635/667 (AID 1087); conditions: higher = more signal;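 note: score merges spot fluorescence at 667nm with spot signal to noise ratio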
# [11] = tested on: PRMT1 (protein arginine N-methyltransferase 1); test: small molecules binding arginine methyltransferase PRMT1 – biochemical, small-molecule microarray, 635 nm fluorescence, primary screen (AID 1088); conditions: higher = more signal;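 note: binding of Prmt1 protein to compounds spotted on small-molecule microarray slides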
# [12] = growth effects on S. cerevisiae YJM789 – YJM789 clinical isolate, OD600, 24 h, basal, primary screen (AID 1089); conditions: higher = more signal, called active from +8 up or from −8 down;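 note: growth of clinical yeast isolate S. cerevisiae YJM 789 seeded 1000 cells per well; test concentration not given here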
# [13] = S. pombe growth modifiers, basal conditions – strain 972, OD600, 24 h, no modulator, primary screen (AID 1090);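 note: basal condition with compound alone and no growth modifier present; test concentration not given here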; conditions: S. pombe 972 growth, higher = more signal, called active from +8 up or from −8 down
# [14] = budding yeast growth modifiers under rapamycin – strain BY4716, OD600, 96 h, primary screen (AID 1091); note: test concentration not given here; conditions: S. cerevisiae BY4716 + rapamycin, higher = more signal, called active from +8 up or from −8 down
# [15] = biological target: Torsin-1A-interacting protein 2 (Homo sapiens) (UniProt Q8NFQ8); test: small molecules binding lysate-expressed LULL1 – cell lysate, human LULL1 lysate, 635/667 nm fluorescence, primary screen (AID 1092); conditions: small-molecule microarray, hLULL1 lysate binding, 635 nm fluorescence; higher = more signal;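 note: probe is lysate of COS7 cells overexpressing human LULL1; score merges per-feature 667 nm fluorescence with signal-to-noise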
# [16] = optical density change of DRC41 E. coli – strain DRC41, OD650, 24 h, E. coli filamentation project, primary screen (AID 1093);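 note: MC1000 strain lacking acrAB efflux and sulA so SOS filamentation is blocked; test concentration not given here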; conditions: E. coli DRC41 growth, higher = more signal, called active from +8 up or from −8 down
# [17] = probe aLefty2 binding to arrayed compounds – biochemical, biotinylated probe, 635/667 nm fluorescence, primary screen (AID 1094); conditions: small-molecule microarray, higher = more signal;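 note: score merges spot fluorescence near 667 nm with spot signal-to-noise ratio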
# [18] = tested on: Noggin (protein binding on small-molecule microarray); test: small molecules binding Noggin protein – biochemical, 635/667 nm fluorescence, primary screen (AID 1095); conditions: 635 nm fluorescence, higher = more signal;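 note: score merges 667 nm feature fluorescence with signal to noise over triplicate slides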
# [19] = biological target: Neurogenic locus notch homolog protein 3 (Homo sapiens) (UniProt Q9UM47); test: small molecules binding NOTCH3 protein – biochemical, 635/667 nm fluorescence, primary screen (AID 1096); conditions: small-molecule microarray, 635 nm fluorescence, higher = more signal
# Sequence of Neurogenic locus notch homolog protein 3 (Homo sapiens) (Q9UM47 whole entry, looked up): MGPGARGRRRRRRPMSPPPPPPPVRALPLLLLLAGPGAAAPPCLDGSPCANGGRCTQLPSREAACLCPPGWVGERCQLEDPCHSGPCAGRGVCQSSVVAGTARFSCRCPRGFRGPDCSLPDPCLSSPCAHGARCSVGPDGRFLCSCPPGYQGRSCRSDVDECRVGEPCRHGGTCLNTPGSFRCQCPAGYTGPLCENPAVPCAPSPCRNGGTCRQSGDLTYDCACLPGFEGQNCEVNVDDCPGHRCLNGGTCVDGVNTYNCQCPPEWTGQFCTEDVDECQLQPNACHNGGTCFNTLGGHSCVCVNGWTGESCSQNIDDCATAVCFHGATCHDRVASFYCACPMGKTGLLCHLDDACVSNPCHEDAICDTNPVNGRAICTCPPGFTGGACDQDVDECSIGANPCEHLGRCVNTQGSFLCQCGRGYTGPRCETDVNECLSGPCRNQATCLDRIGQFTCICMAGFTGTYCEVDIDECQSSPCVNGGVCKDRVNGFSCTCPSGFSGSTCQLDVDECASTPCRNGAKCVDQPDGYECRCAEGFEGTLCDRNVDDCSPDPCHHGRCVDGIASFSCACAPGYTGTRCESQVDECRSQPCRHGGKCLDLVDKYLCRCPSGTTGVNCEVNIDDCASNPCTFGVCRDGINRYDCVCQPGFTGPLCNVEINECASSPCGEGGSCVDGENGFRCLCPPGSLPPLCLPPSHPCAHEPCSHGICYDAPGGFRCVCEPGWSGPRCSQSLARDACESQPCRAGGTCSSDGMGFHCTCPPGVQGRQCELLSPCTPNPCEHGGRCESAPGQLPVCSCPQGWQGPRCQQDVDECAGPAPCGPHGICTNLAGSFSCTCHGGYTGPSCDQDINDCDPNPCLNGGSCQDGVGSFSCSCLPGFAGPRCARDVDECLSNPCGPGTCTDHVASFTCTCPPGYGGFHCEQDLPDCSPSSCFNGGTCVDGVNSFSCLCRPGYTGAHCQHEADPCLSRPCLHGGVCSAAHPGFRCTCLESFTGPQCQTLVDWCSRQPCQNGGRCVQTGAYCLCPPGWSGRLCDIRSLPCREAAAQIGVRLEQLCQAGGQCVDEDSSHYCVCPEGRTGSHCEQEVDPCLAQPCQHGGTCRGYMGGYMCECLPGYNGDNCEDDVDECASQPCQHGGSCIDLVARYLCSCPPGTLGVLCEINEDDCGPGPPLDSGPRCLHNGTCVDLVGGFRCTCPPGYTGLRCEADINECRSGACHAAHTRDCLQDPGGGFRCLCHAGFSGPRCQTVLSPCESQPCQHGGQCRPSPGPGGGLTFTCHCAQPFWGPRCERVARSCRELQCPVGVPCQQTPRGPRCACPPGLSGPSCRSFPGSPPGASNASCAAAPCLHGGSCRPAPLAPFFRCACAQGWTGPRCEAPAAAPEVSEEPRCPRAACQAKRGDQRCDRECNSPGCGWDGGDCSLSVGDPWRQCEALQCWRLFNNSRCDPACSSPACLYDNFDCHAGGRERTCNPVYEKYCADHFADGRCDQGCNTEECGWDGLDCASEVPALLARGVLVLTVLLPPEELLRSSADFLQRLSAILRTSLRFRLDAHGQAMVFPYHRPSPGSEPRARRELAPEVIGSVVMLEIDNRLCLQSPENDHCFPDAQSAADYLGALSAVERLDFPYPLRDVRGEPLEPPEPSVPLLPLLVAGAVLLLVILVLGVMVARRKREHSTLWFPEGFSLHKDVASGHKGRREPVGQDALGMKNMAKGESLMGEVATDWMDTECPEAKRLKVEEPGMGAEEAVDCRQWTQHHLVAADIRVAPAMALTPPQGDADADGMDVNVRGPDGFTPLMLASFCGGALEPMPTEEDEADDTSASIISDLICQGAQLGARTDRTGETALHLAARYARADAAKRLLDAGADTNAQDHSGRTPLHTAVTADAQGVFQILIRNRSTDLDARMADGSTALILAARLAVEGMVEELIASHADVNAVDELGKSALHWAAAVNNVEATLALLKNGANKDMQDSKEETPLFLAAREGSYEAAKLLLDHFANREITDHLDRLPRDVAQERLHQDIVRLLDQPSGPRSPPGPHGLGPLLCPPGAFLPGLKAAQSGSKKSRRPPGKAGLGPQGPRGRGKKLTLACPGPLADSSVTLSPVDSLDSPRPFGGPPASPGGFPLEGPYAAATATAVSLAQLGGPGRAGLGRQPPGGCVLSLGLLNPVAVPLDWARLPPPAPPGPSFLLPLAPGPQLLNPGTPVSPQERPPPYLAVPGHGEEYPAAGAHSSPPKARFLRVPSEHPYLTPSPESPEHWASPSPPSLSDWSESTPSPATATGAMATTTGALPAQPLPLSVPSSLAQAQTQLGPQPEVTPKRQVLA
# [20] = probe aEGFR binding to arrayed compounds – biochemical, biotinylated probe, 635/667 nm fluorescence, primary screen (AID 1097); conditions: small-molecule microarray, higher = more signal;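 note: probe is a biotinylated anti-EGFR antibody binding compounds printed on slides; score combines fluorescence near 667 nm and signal to noise of each spot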
Structure (SMILES),composite z-score [1],composite z-score [2],composite z-score [3],composite z-score [4],composite z-score [5],composite z-score [6],composite z-score [7],z-score [8],composite z-score [9],composite z-score [10],composite z-score [11],z-score [12],z-score [13],z-score [14],composite z-score [15],z-score [16],composite z-score [17],composite z-score [18],composite z-score [19],composite z-score [20]
CCOc1cc(C(O)C2C=CC3C(=O)N(c4ccccc4)C(=O)C3N2Nc2ccccc2)ccc1O (stereo not given),0.259,0.107,0.252,1.03,0.66,1.8,1.2,0.893 (inactive),0.771,-0.189,0.408,0.881 (inactive),-0.692 (inactive),1.2 (inactive),3.52,0.374 (inactive),-0.0371,-0.419,0.498,0.0192
C=CC[C@]12N=C(c3ccc(OCCCO)cc3)O[C@H]1c1ccccc1N(Cc1ccccc1)C2=O,1.67,0.473,-0.0316,-0.138,0.877,0.138,0.774,-2.33 (inactive),0.625,0.0176,1.46,-0.523 (inactive),-0.371 (inactive),1.89 (inactive),1.04,0.508 (inactive),0.331,0.313,0.483,-0.0692
CCCN1C(=O)[C@]2(CCS(=O)(=O)c3ccccc3)N=C(c3ccc(OCCCO)cc3)O[C@@H]2c2ccccc21,0.375,-0.212,-0.0027,0.572,0.58,1.28,1.27,-0.775 (inactive),0.458,-0.0645,1.54,-0.559 (inactive),-0.0812 (inactive),2.82 (inactive),2.84,1.97 (inactive),0.106,0.866,1.09,-0.0509
COCCCN1C(=O)[C@@]2(Cc3ccccc31)c1ccccc1C(=O)N(Cc1ccccc1C(F)(F)F)[C@H]2c1ccc(CO)cc1,-0.774,0.356,-0.123,-0.179,-0.16,-0.0485,0.848,-0.0864 (inactive),0.222,-0.526,0.979,1.19 (inactive),0.339 (inactive),-1.41 (inactive),2.51,-0.253 (inactive),-0.143,0.992,0.627,-0.121
CC1CC/C=C\[C@H]2OC34C=CCN(C(C)(C)C)C(=O)[C@H]3N(CCCCCCO)C(=O)[C@@H]4C2C(=O)O1 (stereo not given in full),0.237,-0.153,-0.149,0.0097,-0.945,0.866,1.13,-1.09 (inactive),-0.222,-0.0994,-0.005,-0.242 (inactive),-0.357 (inactive),-0.19 (inactive),1.4,-0.31 (inactive),-0.183,-0.597,0.0452,-0.371
CCOC(=O)C1=CCC(c2ccccc2)N(S(=O)(=O)CC[Si](C)(C)C)C1 (stereo not given),-0.264,0.701,-0.137,-0.765,-0.606,0.0168,-0.518,-3.74 (inactive),-0.407,-0.0994,-0.0595,-0.465 (inactive),0.178 (inactive),2.78 (inactive),0.0058,0.185 (inactive),-0.235,-0.288,-0.822,-0.334
CCCCc1cn(C[C@H](Cc2ccccc2)NC(=O)N[C@H](CO)CCc2oc(C(C)=O)c(C(=O)OC)c2C(=O)OC)nn1,-0.422,0.651,-0.166,0.864,1.56,0.979,1.32,0.833 (inactive),0.839,-0.0994,1.54,-0.425 (inactive),-0.0326 (inactive),-0.173 (inactive),1.7,0.0003 (inactive),0.165,1.14,1.1,0.114
COC(=O)[C@@]1(Cc2ccc(F)cc2)[C@H]2c3cc(C(=O)N(C)C)n(Cc4nc5ccccc5[nH]4)c3C[C@H]2CN1C(=O)c1ccccc1,0.258,-1.35,0.349,0.841,1.66,2.13,1.13,-0.169 (inactive),1.36,-0.139,0.173,0.37 (inactive),0.821 (inactive),-0.444 (inactive),3.36,-0.373 (inactive),0.341,-0.138,1.08,0.191
COC(=O)[C@@]1(Cc2ccccc2)[C@H]2c3cc(C(=O)N4CCCC4)n(Cc4nc5ccccc5[nH]4)c3C[C@H]2CN1C(=O)c1ccccc1,1.19,0.74,-0.0879,0.115,1.72,2.07,0.807,2.63 (inactive),1.65,0.507,1.54,-0.0672 (inactive),0.193 (inactive),1.63 (inactive),3.82,0.0607 (inactive),0.746,-0.192,1.11,0.13
CC(C)C(CO)N1C(=O)[C@@H]2[C@H]3C(=O)OCC=C[C@H]3OC23C=CCN(C(C)C)C(=O)[C@@H]13 (stereo not given in full),-0.25,-0.615,-0.187,-0.271,-0.142,0.814,-0.677,-0.724 (inactive),-0.422,-0.374,0.261,0.58 (inactive),0.38 (inactive),0.136 (inactive),1.4,1.99 (inactive),-0.273,0.503,0.51,-0.194
C=CCN(Cc1ccccc1)C(=O)C(c1cccs1)N(CCOCCO)C(=O)/C=C\C(=O)O (stereo not given),0.713,-1.43,-0.203,-0.873,-1.04,-0.353,-0.421,0.919 (inactive),-1.59,-0.341,-0.785,-2.16 (inactive),0.0374 (inactive),-1.01 (inactive),1.2,2.25 (inactive),-0.0555,-2.41,-1.7,-0.329
C=CC[C@@]1(C(=O)N(C)C)N=C(c2ccc(OCCCO)cc2)O[C@@H]1c1ccccc1N=[N+]=[N-],1.12,1.72,0.0732,0.622,0.984,1.52,1.29,2.35 (inactive),1.21,0.011,1.55,-0.431 (inactive),-0.0481 (inactive),-0.0865 (inactive),3.57,0.724 (inactive),0.193,1.07,1.06,0.276
CC1CC/C=C\[C@H]2OC34C=CCN(Cn5nnc6ccccc65)C(=O)[C@H]3N(C(CO)C(C)C)C(=O)[C@@H]4C2C(=O)O1 (stereo not given in full),0.0351,-0.804,-0.175,-0.266,0.145,1.22,1.42,0.298 (inactive),-0.314,0.0505,1.34,-0.973 (inactive),-1.02 (inactive),-0.931 (inactive),3.28,0.309 (inactive),0.0723,-0.772,0.113,-0.0987
CCc1oc(CC[C@@H](CO)NC(=O)NCCn2cc(C3(O)CCCCC3)nn2)c(C(=O)OC)c1C(=O)OC,-0.33,0.979,-0.0549,0.809,0.924,0.172,1.23,0.306 (inactive),0.457,-0.353,1.32,0.458 (inactive),-0.173 (inactive),-0.874 (inactive),0.775,-1.2 (inactive),-0.0615,1.39,0.939,0.0473
CN1C(=O)C2C=CC(C(O)C3CCCCC3)N(Nc3ccc([N+](=O)[O-])cc3[N+](=O)[O-])C2C1=O (stereo not given),0.0318,0.548,0.0331,0.752,1.6,1.59,1.32,0.358 (inactive),1.51,0.236,1.52,0.492 (inactive),1.19 (inactive),0.68 (inactive),3.24,-0.632 (inactive),0.191,0.219,1.03,0.0624
COc1cc2c(cc1OC)CN(C(=O)[C@H]1[C@@H]3C(=O)O[C@@H](c4ccccc4)[C@@H](c4ccccc4)N3[C@@H](c3ccc(O)cc3)[C@]13C(=O)Nc1ccc(C#CCNC(N)=O)cc13)CC2,-0.297,0.0737,-0.0473,0.689,-0.0344,0.404,0.37,0.297 (inactive),0.135,0.0854,1.01,0.485 (inactive),-0.363 (inactive),0.518 (inactive),0.458,0.395 (inactive),0.0386,0.622,0.46,-0.02
C=C(COC)/C(=C/C[C@@H](OC(C)=O)c1ccc(OCCO)cc1)c1cc(C(=O)OC)ccc1OC,-0.524,0.118,-0.0316,0.872,0.62,0.67,0.705,0.296 (inactive),0.627,0.107,1.54,0.0937 (inactive),-0.51 (inactive),-0.645 (inactive),2.16,-0.018 (inactive),-0.027,1.35,1.12,-0.0728
CC(C)N1C(=O)c2ccccc2[C@](C)(C(=O)NCc2ccccc2)[C@@H]1c1ccc(CO)cc1,0.197,0.0699,-0.157,-0.158,-0.463,-1.06,0.744,-1.03 (inactive),-0.27,-0.0994,0.0055,-0.261 (inactive),-1.16 (inactive),-0.625 (inactive),1.91,-0.587 (inactive),0.0322,-0.969,-0.394,-0.244
C=C[C@H](COC(C)=O)N(C(=O)OC(C)(C)C)S(=O)(=O)c1ccc(Br)cc1,0.726,0.303,0.278,0.348,1.33,-0.243,0.652,-1.89 (inactive),1.23,0.32,0.616,0.0834 (inactive),-1.25 (inactive),0.239 (inactive),0.597,1.47 (inactive),0.518,1.09,0.0585,0.545
